# Source: PubChem (National Center for Advancing Translational Sciences (NCATS))
# Marburg entry inh: inhibitors of Marburg virus binding or cell entry; Marburg virus pseudotyped entry inhibition, cell reporter; Potency, µM (highest dose often 37.8 µM), without a hit: at the highest dose activity change, negative = inhibition, hits mostly inhibitors; 1.8% of 300,000 active; AID 540276; calls by dose curve; tested in HEK293 cells; further: potency means the concentration at half of the fitted maximal effect; on the % scale 0 is the no-effect control and ±100 the full control effect
# CHX counter: counter-screen for Shiga toxin inhibitors: cycloheximide protein synthesis inhibition; cell reporter, cycloheximide protein synthesis inhibition counterscreen; max response, %; 12% of 300,000 active; in the data active means max response mostly above about 13%, no sharp cut-off; inactive means mostly below about 14%; further: read at 38.3 µM for the half of the compounds with a filed dose; 0% is about no effect
# HCV inhibitor: inhibitors of hepatitis C virus infection. Potency, µM (doses to about 41.8 µM), for inactives: at the highest dose activity change, negative = inhibition, actives largely listed as inhibitors. Huh7.5.1 HCVcc-Cre infection, luciferase reporter, 44 h. AID 651820. 3.4% of 340,000 active; active means well fitted inhibition curve with a large enough effect; inconclusive means small, poorly fitted or top-dose-only effect, or another doubt; inactive means no such curve, though single readings can be large or run the other way; further: potency means the concentration at half of the fitted maximal effect; on the % scale 0 is the no-effect control and ±100 the full control effect
#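 1,000 cells/well; 4 h culture; + compound; + HCVcc-Cre (~0.5 moi); 44 h; luciferase substrate, RT 15 min; read 15 sec.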
# FMDV inh: foot and mouth disease virus antiviral activity; FMDV antiviral cell-based qHTS; Potency, µM (series often up to 57.9 µM), without a hit: top-dose activity change, negative = inhibition, usual class: inhibitors; 1.2% of 410,000 active; calls by dose curve; tested in HEK293T cells; further: read-out not given here; potency means the concentration at half of the fitted maximal effect; on the % scale 0 is the no-effect control and ±100 the full control effect; nearly all actives have a fitted effect of over 45% in size
# Shiga inhibitor: inhibitors of Shiga toxin in Vero cells; inhibition, % at 38.7 µM; Vero cells, Shiga toxin protein synthesis inhibition reporter; 9.2% of 290,000 active; in the data active means inhibition mostly above about 28%, no sharp cut-off; inactive means mostly below about 43%; further: 0% is about no effect
# LASV entry inh: Lassa virus entry inhibition. AID 540256. Potency, µM (highest dose often 37.9 µM), for inactives: at the highest dose activity change, negative = inhibition, most hits filed as inhibitors. 1.2% of 300,000 active. Lassa virus pseudotype entry inhibition, cell reporter; calls by dose curve; tested in HEK293 cells; further: potency means the concentration at half of the fitted maximal effect; on the % scale 0 is the no-effect control and ±100 the full control effect; nearly all actives have a fitted effect of over 50% in size
# An asterisk follows results filed as active; i = inactive; ? = inconclusive; / = no result given; [ ] = dose if it differs, or a comment. The list is not random: actives were taken first. Their share in the collection is about 13%.
SMILES,Marburg entry inh,CHX counter,HCV inhibitor,FMDV inh,Shiga inhibitor,LASV entry inh
COC(=O)[C@@H]1[C@@H](C)N(Cc2ccccc2)C(=O)N[C@H]1c1cccc(C(F)(F)F)c1,-19%[14.2 µM],-6,2.8µM*,0%,-9,/
Cc1ccc2nc(N(CCCN(C)C)C(=O)c3ccc(S(=O)(=O)N4CCCCCC4)cc3)sc2c1,?,-3,?,-25%,-7,?
COc1ccc(C(=O)Nc2ccc(C3(C#N)CCCC3)cc2)cc1,11%[14.2 µM],10,5.6µM*,16%,-10,?
CCn1cc(C(=O)NN)c(=O)c2cc(F)c(N3CCOCC3)cc21,16%,-8,-17%,-2%,3,18%
Cc1ccccc1C(=O)NNC(=O)c1cccc(Br)c1,/,5,10%,30%,/,/
COc1ccccc1NC(=O)NNC(=O)c1ccncc1,?,/,-1%,1%,/,-3%[46.1 µM]
C(=N\Nc1nncc2ccccc12)/c1ccccn1,?,33*,3.2µM*,?,57*,1.1µM*
COc1ccc(C(=O)Nc2cc(Cl)ccc2Cl)c(OC)n1,13%,18*,20%,10%,21,?
CCCOc1ccc(Br)cc1CSC(=N)N,7.3µM*,-4,?,?,-6,?
CCCCOC(=O)c1ccc(NC(=O)c2cc(Cl)c(Cl)cc2C(=O)O)cc1,-25%[46.1 µM],32*,13%,-5%,66*,/
Cc1ccc(NC(=O)C(=O)NCC2CCCO2)cc1 (stereo unspecified),/,58*,9%,45%,101*,/
c1ccc2c(-c3nc(-c4ccncc4)no3)cccc2c1,-2%,21*,/,67%,63*,70%[14.3 µM]
C=CCNc1oc(-c2ccc(OC)cc2)nc1C#N,-21%,43*,?,-10%,78*,?
O=C(C1CC1)N1CCc2cc(Br)cc(S(=O)(=O)NC3CCCCC3)c21,?,-2,7.1µM*,24%,-11,?
O=C(Nc1nnc(-c2ccccn2)o1)c1ccc(Br)cc1,?,14,-23%,32%,41,16%
CCC1CCCCN1C(=O)CSc1nnc2nc(C)cc(C)n12 (stereo unspecified),18%,/,19%,-23%,/,5%
CCc1nc2ccc(C(=O)Nc3ccc4c(c3)OCO4)cc2nc1CC,10%,27*,2µM*,49%,35,-17%
O=C(COC(=O)c1ccc(F)cc1)Nc1ccc(Cl)cn1,0%,-3,23%,0%,-17,16%
CCCn1c(C)cc(C(=O)COc2ccc(-c3nnco3)cc2)c1C,?,42*,?,-21%,67*,4%
O=C(COc1cccnc1[N+](=O)[O-])Nc1cc(S(=O)(=O)N2CCCCC2)ccc1Cl,/,-4,-7%,-24%,2,/
Cc1ccc(-n2ncc3c(NC4CCCC4)ncnc32)cc1,/,/,/,-82%,/,?
CC(=O)c1sc2nc(-c3ccccc3)cc(C)c2c1N,-10%[46.1 µM],-2,-4%,-15%,-12,-7%[46.1 µM]
COc1ccc(-c2cccc(-c3cc(=O)oc4cc5c(cc34)OCO5)c2)cc1,/,30*,21%,-2%,i,/
Cc1cc(C)nc(NC(=O)NC(=O)c2ccccc2)n1,-4%[46.1 µM],-1,-5%,2%,-30,?
CNC(=O)c1cc(C(=O)c2ccccc2Br)c[nH]1,-1%[46.1 µM],7,24%,-7%,7,?
SMILES,Marburg entry inh,CHX counter,HCV inhibitor,FMDV inh,Shiga inhibitor,LASV entry inh
CCCC(CCC)n1[nH]c(=O)c2c(C)cc(C)nc21,3%,3,3%,0%,95,19%
O=C(NC12CC3CC(CC(C3)C1)C2)c1ccc(-c2cccc(Cl)c2)o1,-25%,35*,?,29%,83*,-21%
COC(=O)c1ccc2nc(C(F)(F)F)[nH]c2c1,3%,17*,-10%,-4%,11,-7%
O=C(CCSc1ccc(Cl)cc1)N1CCOCC1,?,29*,5%,11%,53*,0%
O=C(NCCS(=O)(=O)N1CCN(c2ccccc2)CC1)C1CC1,25%,/,1%[8.37 µM],-3%,/,5%
C=CCSc1n[nH]c(-c2ccc(OC)cc2)n1,1%,61*,20%,47%,116*,-18%
C=CCOc1ccc(C2C(C(=O)c3ccc(C)o3)=C(O)C(=O)N2Cc2cccnc2)cc1 (stereo unspecified),28%[46.1 µM],2,4%,4%,-3,-9%
Cc1nn(C)cc1/C=C/C(=O)c1cccs1,?,48*,?,45%,58*,5%
